Here are results for 40 molecules from PubChem BioAssay (NCI).

About 79,000 compounds went through this panel and 15% of them were active in at least one assay; those are over-represented in the sample as a whole. Activity calls are given as the source filed them. Cut-off read from the data, not from the text of the source: active = growth inhibition above about 70%; inactive = the rest.

A short description of the first assay: NCI Yeast Anticancer Drug Screen. Data for the sgs1 mgt1 strain (AID 161).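 Note: 0% = growth of cultures given vehicle only.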 The conditions noted are these: S. cerevisiae sgs1 mgt1 strain, at 50.0 µM, active compounds read high. Summed up: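 Mutant yeast exposed to compound; growth scored against vehicle-only wells.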
As to `O=C(N/N=C1\C(=O)N(c2nccs2)C(=O)C(=O)C1c1nc2ccccc2s1)c1ccccc1O` (stereo not given), the growth inhibition is 20.4% (inactive).
The same measure, in the same setting: with `CCc1nc2c([nH]1)c(=O)n(C)c(=O)n2C` the figure was 11.6% (inactive).
On the same count and under the same terms, under `O=c1[nH]c2cc([N+](=O)[O-])ccc2nc1/C(=N\Nc1ccccc1)C(O)c1ccc2c(c1)OCO2` (stereo not given) stands 21.6% (inactive).
With `CCN1CCC(O)(C(C(=O)O)c2ccccc2)CC1` (stereo not given), the growth inhibition was -35% (inactive).
As for `[Cl][Co][Cl].[NH-]CCC[NH-].[NH-]CCC[NH-]`, the growth inhibition is 13.3% (inactive).
Still for that read-out and setting: under `O=C(Nc1ccc([N+](=O)[O-])cc1Cl)OCCc1ccccn1` stands 23.6% (inactive); under `O=C(O)c1cc2oc3ccccc3c2cc1O`, 18.6% (inactive); under `CC(=O)N/C(=C/c1ccccc1)C(=O)NC(C)(C)C`, -9.85% (inactive).
Still for that read-out and setting: with `COC(=O)C1=C(C)NC(C)=C(C(=O)OC)C1c1ccc(NC(C)=O)cc1` the figure was 13.3% (inactive).
Same read-out and setting: with `c1ccc(C2CN3CCSC3=N2)cc1` (stereo not given) the figure was -19.1% (inactive); with `CC(C)(C)OC(=O)c1cccc(C(=O)OC(C)(C)C)c1`, 32.2% (inactive); with `O/N=C1/CC2CCCCC2CC1(O)c1ccccc1` (stereo not given), 17.6% (inactive).
In the case of `CC(=O)CC(=O)C1CCC(C(=O)CC(C)=O)CC1` (stereo not given), the growth inhibition was 0.65% (inactive).
On the same count and under the same terms, with `Cc1cccc([Si](c2ccccc2)(c2ccccc2)c2ccccc2)c1` the figure was -9.2% (inactive); with `CC(=O)NC(CCC(=O)C=[N+]=N)C(=O)O` (stereo not given), 33.5% (inactive).
In the case of `O=c1[nH]nnc2ccccc12`, the growth inhibition was 1.85% (inactive).
Still for that read-out and setting: with `O=C(O)C(Nc1ccc(Cc2ccc(NC(C(=O)O)c3ccccc3)cc2)cc1)c1ccccc1` (stereo not given) the figure was 92% (active); with `CCCCB1OB(CCCC)OB(CCCC)O1`, -6.2% (inactive); with `c1ccc2oc(C34OC5CC(CC(C5)O3)O4)nc2c1`, 21.9% (inactive).
In the case of `CCCCCC1CCC(OC(=O)NC)CC1` (stereo not given), the growth inhibition was -0.6% (inactive).
On to `CCCCN(CCCC)CC(O)c1c2cccc(Cl)c2cc2c(Cl)cccc12` (stereo not given), for which the growth inhibition is 78.6% (active).
Turning to `CC(=O)OC1=C(OC(C)=O)N(S(=O)(=O)c2ccc(C)cc2)CCc2ccccc21`, the growth inhibition was 36.6% (inactive).
The same measure, in the same setting: with `Clc1ccccc1N=NNc1ccccc1Cl` the figure was 7.05% (inactive); with `[N-]=[N+]=NCC1OCOC1C1OCOC1CN=[N+]=[N-]` (stereo not given), -4.05% (inactive).
Turning to `CCCCCCCNc1ccc(C(=O)OCC)cc1`, the growth inhibition is -1.95% (inactive).
Same read-out and setting: under `CC(C)C(C(=O)O)N(C)C(=O)c1cnc2ccccc2n1` (stereo not given) stands -0.6% (inactive).
As for `CC1OC(O)CC(NC(=O)C(F)(F)F)C1O` (stereo not given), the growth inhibition was 9.65% (inactive).
Same read-out and setting: under `O=S(=O)(O)c1cccc2nsnc12` stands -3.6% (inactive); under `Cc1sc2nc3n(c(=O)c2c1C)N=CN(c1ccccc1)C3`, 2.1% (inactive); under `COc1ccc(C23CCC(=O)N2CCS3)cc1` (stereo not given), -10.7% (inactive).
The same measure, in the same setting: under `Nc1ccc(Nc2cc(=O)[nH]c(=O)[nH]2)cc1Cl` stands 14.1% (inactive); under `CCCCC1SCC(=O)N1c1nncs1` (stereo not given), 5.4% (inactive); under `CC(Br)C(=O)NCC(=O)NCC(=O)O` (stereo not given), -4.2% (inactive).
The same measure, in the same setting: under `CCC(C)c1cc(C(C)(C)C)cc(-n2nc3ccccc3n2)c1OS(=O)(=O)c1cccc(N)c1` (stereo not given) stands -12.8% (inactive).
As for `COc1cccc(NC(=O)C(=O)C(C(=O)c2ccccc2F)C2OC(=O)c3ccccc32)c1` (stereo not given), the growth inhibition was 35.5% (inactive).
On the same count and under the same terms, with `N#C/C(=C/C=C/c1ccccc1)c1ccc([N+](=O)[O-])cc1` the figure was 24.8% (inactive); with `COc1ccc(C(CC(C)(C)C)c2ccc(OC)cc2)cc1`, 5.15% (inactive).
Take `CC(=O)OC1COC([n+]2cccc(C(N)=O)c2)C(OC(C)=O)C1OC(C)=O` (stereo not given): the growth inhibition is -25.9% (inactive).
Take `CCOC(=O)C(=Cc1ccc(Oc2ccccc2)cc1)C(=O)OCC`: the growth inhibition is 22.1% (inactive).
For `O=C1C2=C(c3ccccc31)C(c1ccccc1Cl)N1C(=O)CCSC1=N2` (stereo not given), the growth inhibition is 13.9% (inactive).

A short description of a further assay: NCI Yeast Anticancer Drug Screen. Data for the cln2 rad14 strain (AID 165).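 Note: 0% = growth equal to vehicle treated cultures.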 The conditions noted are these: S. cerevisiae cln2 rad14 strain, at 50.0 µM, active compounds read high. In a few lines: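 Growth of compound-exposed yeast (cln2 rad14 genotype) measured and expressed as inhibition relative to vehicle.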
With `O=C(N/N=C1\C(=O)N(c2nccs2)C(=O)C(=O)C1c1nc2ccccc2s1)c1ccccc1O` (stereo not given), the growth inhibition was 30.1% (inactive).
As for `CCc1nc2c([nH]1)c(=O)n(C)c(=O)n2C`, the growth inhibition was 16.5% (inactive).
Same read-out and setting: with `O=c1[nH]c2cc([N+](=O)[O-])ccc2nc1/C(=N\Nc1ccccc1)C(O)c1ccc2c(c1)OCO2` (stereo not given) the figure was 29.4% (inactive); with `CCN1CCC(O)(C(C(=O)O)c2ccccc2)CC1` (stereo not given), -28.8% (inactive); with `[Cl][Co][Cl].[NH-]CCC[NH-].[NH-]CCC[NH-]`, 10.2% (inactive).
On the same count and under the same terms, with `O=C(Nc1ccc([N+](=O)[O-])cc1Cl)OCCc1ccccn1` the figure was -10.6% (inactive); with `O=C(O)c1cc2oc3ccccc3c2cc1O`, 4.4% (inactive); with `CC(=O)N/C(=C/c1ccccc1)C(=O)NC(C)(C)C`, -4.25% (inactive).
`COC(=O)C1=C(C)NC(C)=C(C(=O)OC)C1c1ccc(NC(C)=O)cc1`: the growth inhibition was -6.25% (inactive).
In the case of `c1ccc(C2CN3CCSC3=N2)cc1` (stereo not given), the growth inhibition is 5.5% (inactive).
On the same count and under the same terms, under `CC(C)(C)OC(=O)c1cccc(C(=O)OC(C)(C)C)c1` stands -9.7% (inactive); under `O/N=C1/CC2CCCCC2CC1(O)c1ccccc1` (stereo not given), 18.4% (inactive); under `CC(=O)CC(=O)C1CCC(C(=O)CC(C)=O)CC1` (stereo not given), -28.1% (inactive).
Still for that read-out and setting: with `Cc1cccc([Si](c2ccccc2)(c2ccccc2)c2ccccc2)c1` the figure was -0.75% (inactive); with `CC(=O)NC(CCC(=O)C=[N+]=N)C(=O)O` (stereo not given), 14.1% (inactive).
`O=c1[nH]nnc2ccccc12`: the growth inhibition is 4.55% (inactive).
As for `O=C(O)C(Nc1ccc(Cc2ccc(NC(C(=O)O)c3ccccc3)cc2)cc1)c1ccccc1` (stereo not given), the growth inhibition is -4.5% (inactive).
As to `CCCCB1OB(CCCC)OB(CCCC)O1`, the growth inhibition is 5.25% (inactive).
Still for that read-out and setting: under `c1ccc2oc(C34OC5CC(CC(C5)O3)O4)nc2c1` stands 11.1% (inactive).
Still for that read-out and setting: with `CCCCCC1CCC(OC(=O)NC)CC1` (stereo not given) the figure was -19.9% (inactive); with `CCCCN(CCCC)CC(O)c1c2cccc(Cl)c2cc2c(Cl)cccc12` (stereo not given), 93.3% (active); with `CC(=O)OC1=C(OC(C)=O)N(S(=O)(=O)c2ccc(C)cc2)CCc2ccccc21`, 26.5% (inactive).
For the molecule `Clc1ccccc1N=NNc1ccccc1Cl`, the growth inhibition is -29.5% (inactive).
Same read-out and setting: under `[N-]=[N+]=NCC1OCOC1C1OCOC1CN=[N+]=[N-]` (stereo not given) stands -33.7% (inactive); under `CCCCCCCNc1ccc(C(=O)OCC)cc1`, 8.15% (inactive).
Regarding `CC(C)C(C(=O)O)N(C)C(=O)c1cnc2ccccc2n1` (stereo not given), the growth inhibition was 22.9% (inactive).
On the same count and under the same terms, with `CC1OC(O)CC(NC(=O)C(F)(F)F)C1O` (stereo not given) the figure was -21.9% (inactive); with `O=S(=O)(O)c1cccc2nsnc12`, 13.1% (inactive).
The same measure, in the same setting: under `Cc1sc2nc3n(c(=O)c2c1C)N=CN(c1ccccc1)C3` stands -12.8% (inactive); under `COc1ccc(C23CCC(=O)N2CCS3)cc1` (stereo not given), 8.15% (inactive); under `Nc1ccc(Nc2cc(=O)[nH]c(=O)[nH]2)cc1Cl`, 6.2% (inactive).
Regarding `CCCCC1SCC(=O)N1c1nncs1` (stereo not given), the growth inhibition was -3.8% (inactive).
With `CC(Br)C(=O)NCC(=O)NCC(=O)O` (stereo not given), the growth inhibition was 16.4% (inactive).
On the same count and under the same terms, with `CCC(C)c1cc(C(C)(C)C)cc(-n2nc3ccccc3n2)c1OS(=O)(=O)c1cccc(N)c1` (stereo not given) the figure was 2.7% (inactive); with `COc1cccc(NC(=O)C(=O)C(C(=O)c2ccccc2F)C2OC(=O)c3ccccc32)c1` (stereo not given), 18.9% (inactive); with `N#C/C(=C/C=C/c1ccccc1)c1ccc([N+](=O)[O-])cc1`, -8.2% (inactive).
Regarding `COc1ccc(C(CC(C)(C)C)c2ccc(OC)cc2)cc1`, the growth inhibition was -44.5% (inactive).
Still for that read-out and setting: under `CC(=O)OC1COC([n+]2cccc(C(N)=O)c2)C(OC(C)=O)C1OC(C)=O` (stereo not given) stands -32.6% (inactive); under `CCOC(=O)C(=Cc1ccc(Oc2ccccc2)cc1)C(=O)OCC`, 24.8% (inactive).
The same measure, in the same setting: under `O=C1C2=C(c3ccccc31)C(c1ccccc1Cl)N1C(=O)CCSC1=N2` (stereo not given) stands 8.85% (inactive).
